Assay results: PubChem BioAssay (NCI)
About 83,000 compounds went through this panel and 20% of them were active in at least one assay; those are over-represented in the sample as a whole.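 Compound tested at a single concentration for 48 hours in 96-well plates; a percent growth value below 10 was scored as active.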 The source made the active and inactive calls.

Columns and labels:
Assay in all cases: NCI-60 one-dose screen, 48 h (100 = growth as untreated, 0 = no growth, -100 = all killed)
Settings in all cases: 10 µM unless noted
[1] = test system: HCT-15 colon
[2] = test system: HT29 colon
[3] = test system: SNB-19 CNS
[4] = test system: U251 CNS
[5] = test system: PC-3 prostate
[6] = test system: UACC-62 melanoma
[7] = test system: LOX IMVI melanoma
[8] = test system: SK-MEL-28 melanoma
[9] = test system: SK-MEL-2 melanoma
[10] = test system: EKVX NSCLC
[11] = test system: SN12C renal
[12] = test system: UO-31 renal
[13] = test system: TK-10 renal
[14] = test system: ACHN renal
[15] = test system: CAKI-1 renal
[16] = test system: A498 renal
[17] = test system: CCRF-CEM leukemia
[18] = test system: MOLT-4 leukemia
[19] = test system: SK-MEL-5 melanoma

Measured: growth

CCOC(=O)c1cnc2ccc(Br)cc2c1Nc1cccc(S(=O)(=O)NC)c1
inactive: [1] 80.5% | [2] 101% | [3] 100% | [4] 109% | [5] 102% | [6] 96.9% | [7] 93.6% | [8] 122% | [9] 111% | [10] 96.2% | [11] 103% | [12] 80.4% | [13] 114% | [14] 98.3% | [15] 87.4% | [16] 77.7% | [17] 105% | [18] 115%

Nc1ccc2c(c1)C(=O)NC2=O
active: [17] -49.6%
inactive: [1] 98.5% | [2] 90.7% | [3] 93.5% | [4] 96% | [5] 121% | [19] 105% | [6] 89.7% | [7] 97.8% | [8] 99.8% | [9] 117% | [10] 112% | [11] 94.9% | [12] 70.8% | [13] 118% | [14] 99.3% | [15] 99.6% | [16] 119% | [18] 105%

CC/C=C\C[C@H](O)C/C=C1/C(=O)C=C[C@@H]1C/C=C\CCCC(=O)NC
active: [1] -28.4% | [2] 0.814% | [4] -8.98% | [19] -94.5% | [6] -45.3% | [7] -72.2% | [8] -17.1% | [11] -3.66% | [12] -76.8% | [13] -8.31% | [14] -86.1% | [17] -14.6% | [18] -14.1%
inactive: [3] 22.5% | [5] 13.6% | [9] 16.1% | [10] 23.8% | [16] 56.1%

COc1cc(/C=C2\CN(C(=O)CCN3CCC(=NO)CC3)C/C(=C\c3cc(OC)c(OC)c(OC)c3)C2=O)cc(OC)c1OC
active: [1] -54.7% | [2] -70% | [3] -90.1% | [4] -68.6% | [5] -54.3% | [19] -61.2% | [6] -70.7% | [7] -85.2% | [8] -76.7% | [9] -26.9% | [10] -36.1% | [12] -96.2% | [13] -69.2% | [14] -44.2% | [15] -77.2% | [16] -87.2% | [17] -37.3% | [18] 2.41%

Cc1ccc(-c2nc(/C=N/Nc3cc(C)nc4ccc(Cl)cc34)c(C)o2)cc1
inactive: [5] 33.7% | [19] 49.6% | [6] 31.7% | [9] 95.1% | [16] 67.6%
active: [1] -67.5% | [2] -77.9% | [3] -44.7% | [4] -94.8% | [7] -80.3% | [8] -68.8% | [10] -41.2% | [11] -81.2% | [12] -99.7% | [13] -54.8% | [14] -100% | [15] -63.6% | [17] -51.3% | [18] -31.3%
